Assay results published in PubChem BioAssay.
Activity calls are given as the source filed them.

Key:
[1] = system: PRMT1 (protein arginine N-methyltransferase 1); test: PRMT1 binders on small-molecule microarrays, primary screen, biochemical, small-molecule microarray, 635 nm fluorescence (AID 1088); conditions: small-molecule microarray binding, higher = more signal;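 also: binding of Prmt1 protein to compounds spotted on small-molecule microarray slides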
[2] = yeast growth modulation, basal conditions, primary screen, YJM789 clinical isolate, OD600, 24 h (AID 1089);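 also: growth of clinical yeast isolate S. cerevisiae YJM 789 seeded 1000 cells per well; test concentration not given here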; conditions: S. cerevisiae YJM789 growth, higher = more signal, called active from +8 up or from −8 down
[3] = fission yeast growth modulation, primary screen, strain 972, OD600, 24 h, no modulator (AID 1090);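 also: basal condition with compound alone and no growth modifier present; test concentration not given here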; conditions: S. pombe 972 growth, higher = more signal, called active from +8 up or from −8 down
[4] = S. cerevisiae growth modulation with rapamycin, primary screen, strain BY4716, OD600, 96 h (AID 1091); conditions: higher = more signal, called active from +8 up or from −8 down; also: test concentration not given here
[5] = target: Torsin-1A-interacting protein 2 (Homo sapiens) (UniProt Q8NFQ8); test: LULL1 binders on small-molecule microarray, primary screen, cell lysate, human LULL1 lysate, 635/667 nm fluorescence (AID 1092); conditions: hLULL1 lysate binding, 635 nm fluorescence, higher = more signal;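 also: probe is lysate of COS7 cells overexpressing human LULL1; score merges per-feature 667 nm fluorescence with signal-to-noise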
Sequence of Torsin-1A-interacting protein 2 (Homo sapiens) (Q8NFQ8 whole entry, looked up): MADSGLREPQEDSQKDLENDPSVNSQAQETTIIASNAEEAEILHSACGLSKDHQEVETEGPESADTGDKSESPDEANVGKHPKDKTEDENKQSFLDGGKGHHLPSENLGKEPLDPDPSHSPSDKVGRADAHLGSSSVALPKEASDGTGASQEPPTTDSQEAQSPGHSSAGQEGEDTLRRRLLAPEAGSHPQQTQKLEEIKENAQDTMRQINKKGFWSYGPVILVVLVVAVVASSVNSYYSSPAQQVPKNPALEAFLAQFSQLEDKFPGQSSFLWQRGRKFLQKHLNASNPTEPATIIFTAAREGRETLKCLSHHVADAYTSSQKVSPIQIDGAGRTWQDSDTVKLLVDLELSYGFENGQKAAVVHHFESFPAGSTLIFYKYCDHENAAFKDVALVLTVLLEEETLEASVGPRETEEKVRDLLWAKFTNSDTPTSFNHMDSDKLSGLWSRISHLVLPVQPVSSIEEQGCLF

[6] = E. coli growth modulation, two-sided OD650, primary screen, E. coli filamentation project, strain DRC41, 24 h (AID 1093); conditions: OD650, 24 h, higher = more signal, called active from +8 up or from −8 down;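 also: MC1000 strain lacking acrAB efflux and sulA so SOS filamentation is blocked; test concentration not given here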
[7] = small-molecule microarray binders of probe aLefty2, primary screen, biochemical, biotinylated probe, 635/667 nm fluorescence (AID 1094); conditions: higher = more signal;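 also: score merges spot fluorescence near 667 nm with spot signal-to-noise ratio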
[8] = system: Noggin (protein binding on small-molecule microarray); test: Noggin binders on small-molecule microarray, primary screen, biochemical, 635/667 nm fluorescence (AID 1095); conditions: 635 nm fluorescence, higher = more signal;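 also: score merges 667 nm feature fluorescence with signal to noise over triplicate slides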
[9] = target: Neurogenic locus notch homolog protein 3 (Homo sapiens) (UniProt Q9UM47); test: NOTCH3 binders on small-molecule microarray, primary screen, biochemical, 635/667 nm fluorescence (AID 1096); conditions: NOTCH3 binding, 635 nm fluorescence, higher = more signal
Sequence of Neurogenic locus notch homolog protein 3 (Homo sapiens) (Q9UM47 whole entry, looked up): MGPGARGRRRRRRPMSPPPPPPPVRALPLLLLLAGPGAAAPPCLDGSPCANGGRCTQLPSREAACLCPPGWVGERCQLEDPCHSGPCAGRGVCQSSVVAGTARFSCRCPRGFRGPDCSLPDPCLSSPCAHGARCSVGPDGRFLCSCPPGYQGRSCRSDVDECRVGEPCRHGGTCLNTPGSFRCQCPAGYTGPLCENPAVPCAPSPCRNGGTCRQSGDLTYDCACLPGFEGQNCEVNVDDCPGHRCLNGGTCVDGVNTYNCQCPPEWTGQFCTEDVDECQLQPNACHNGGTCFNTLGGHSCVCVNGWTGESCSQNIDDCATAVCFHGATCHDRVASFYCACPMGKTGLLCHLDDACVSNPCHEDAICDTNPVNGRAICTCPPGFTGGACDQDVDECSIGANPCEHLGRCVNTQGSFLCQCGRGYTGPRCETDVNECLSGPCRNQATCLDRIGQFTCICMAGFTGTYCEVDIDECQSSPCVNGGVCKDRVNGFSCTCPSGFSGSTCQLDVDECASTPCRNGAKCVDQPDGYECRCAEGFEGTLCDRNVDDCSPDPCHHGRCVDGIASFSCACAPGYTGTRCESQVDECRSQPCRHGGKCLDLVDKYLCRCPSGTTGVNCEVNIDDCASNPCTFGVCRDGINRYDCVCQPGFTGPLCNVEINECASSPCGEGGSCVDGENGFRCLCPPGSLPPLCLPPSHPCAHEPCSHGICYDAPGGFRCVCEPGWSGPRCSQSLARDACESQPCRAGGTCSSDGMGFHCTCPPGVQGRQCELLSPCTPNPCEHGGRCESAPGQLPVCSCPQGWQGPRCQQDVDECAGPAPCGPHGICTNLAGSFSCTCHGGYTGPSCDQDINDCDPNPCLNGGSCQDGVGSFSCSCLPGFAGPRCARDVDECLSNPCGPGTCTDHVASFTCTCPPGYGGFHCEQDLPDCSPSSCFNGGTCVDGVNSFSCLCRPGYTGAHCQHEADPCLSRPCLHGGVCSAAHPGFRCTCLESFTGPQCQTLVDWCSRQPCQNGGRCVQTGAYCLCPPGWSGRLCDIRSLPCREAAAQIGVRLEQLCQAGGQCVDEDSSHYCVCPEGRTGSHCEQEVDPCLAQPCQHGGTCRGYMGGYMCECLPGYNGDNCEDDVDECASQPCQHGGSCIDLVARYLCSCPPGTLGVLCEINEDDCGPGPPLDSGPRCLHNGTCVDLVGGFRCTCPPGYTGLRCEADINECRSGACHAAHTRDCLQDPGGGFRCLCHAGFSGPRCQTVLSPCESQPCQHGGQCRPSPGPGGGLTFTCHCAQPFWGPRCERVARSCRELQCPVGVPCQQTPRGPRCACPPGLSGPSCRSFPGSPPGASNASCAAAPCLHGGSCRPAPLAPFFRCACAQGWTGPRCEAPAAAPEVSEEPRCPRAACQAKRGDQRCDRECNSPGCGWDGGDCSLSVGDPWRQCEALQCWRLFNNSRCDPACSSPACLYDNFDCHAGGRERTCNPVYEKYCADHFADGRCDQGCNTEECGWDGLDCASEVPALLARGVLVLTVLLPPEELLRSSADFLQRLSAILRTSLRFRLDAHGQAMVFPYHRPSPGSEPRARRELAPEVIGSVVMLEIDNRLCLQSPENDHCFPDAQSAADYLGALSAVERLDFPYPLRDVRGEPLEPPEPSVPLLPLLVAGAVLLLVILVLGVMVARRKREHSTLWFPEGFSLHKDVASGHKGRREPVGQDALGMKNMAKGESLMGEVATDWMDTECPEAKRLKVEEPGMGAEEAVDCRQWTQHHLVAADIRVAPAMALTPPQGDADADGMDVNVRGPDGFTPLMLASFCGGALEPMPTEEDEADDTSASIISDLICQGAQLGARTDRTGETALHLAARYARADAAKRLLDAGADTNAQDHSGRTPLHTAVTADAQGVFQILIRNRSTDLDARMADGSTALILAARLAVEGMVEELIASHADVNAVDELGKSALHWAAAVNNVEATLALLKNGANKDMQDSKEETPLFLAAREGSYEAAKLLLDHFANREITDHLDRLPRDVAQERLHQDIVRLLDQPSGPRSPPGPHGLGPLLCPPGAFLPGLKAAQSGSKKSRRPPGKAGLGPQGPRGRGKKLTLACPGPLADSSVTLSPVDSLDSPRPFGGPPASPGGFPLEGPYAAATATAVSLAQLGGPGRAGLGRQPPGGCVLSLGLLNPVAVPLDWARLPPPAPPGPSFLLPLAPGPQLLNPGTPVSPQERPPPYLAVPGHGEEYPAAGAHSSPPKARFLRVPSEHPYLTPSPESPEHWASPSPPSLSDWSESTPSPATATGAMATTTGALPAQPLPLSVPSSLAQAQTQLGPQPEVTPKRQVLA

[10] = small-molecule microarray binders of probe aEGFR, primary screen, biochemical, biotinylated probe, 635/667 nm fluorescence (AID 1097); conditions: higher = more signal;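 also: probe is a biotinylated anti-EGFR antibody binding compounds printed on slides; score combines fluorescence near 667 nm and signal to noise of each spot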

Structure (SMILES) | composite z-score [1] | z-score [2] | z-score [3] | z-score [4] | composite z-score [5] | z-score [6] | composite z-score [7] | composite z-score [8] | composite z-score [9] | composite z-score [10]
C[C@]1(C(=O)NC2CC2)c2ccccc2C(=O)N(Cc2cc(C(F)(F)F)cc(C(F)(F)F)c2)[C@H]1c1ccc(CO)cc1 | 1.38 | 0.412 (inactive) | -1.05 (inactive) | -0.0211 (inactive) | 1.32 | 1.08 (inactive) | 0.0868 | 0.829 | 0.967 | -0.0013
[N-]=[N+]=NCc1ccccc1[C@@H]1OC(c2ccc(OCCCO)cc2)=N[C@]1(Cc1ccccc1N=[N+]=[N-])C(=O)N1CCOCC1 | 1.55 | -1.29 (inactive) | -1.59 (inactive) | 4.14 (inactive) | 3.25 | -0.667 (inactive) | 0.295 | 1.04 | 1.04 | 0.246
CC[C@@H]1C=C(C(=O)O)[C@H](c2ccco2)N1S(=O)(=O)c1ccc(C)cc1 | 0.475 | 0.316 (inactive) | 0.535 (inactive) | -0.407 (inactive) | 0.0172 | 0.0597 (inactive) | -0.0644 | 0.237 | -0.14 | -0.171
COCC(=C=CC[C@@H](O)c1ccccc1OCCO)C[C@@H](O)c1cc(Cl)cc(Cl)c1O | 1.53 | 0.157 (inactive) | -0.563 (inactive) | 0.0403 (inactive) | 2.13 | 0.0142 (inactive) | -0.053 | 1.42 | 1.07 | -0.0353
COc1ccc(C(O)C2C=CC3C(=O)N(c4ccccc4)C(=O)C3N2Nc2ccc(C(C)C)cc2)cc1OCc1ccccc1 (stereo not given) | 1.61 | 0.345 (inactive) | 0.309 (inactive) | -0.707 (inactive) | 2.97 | -3.72 (inactive) | 0.308 | 0.112 | 1.03 | 0.339
COC(=O)[C@@]1(Cc2ccc(F)cc2)[C@H]2c3cc(C(=O)N4CCCC4)n(Cc4cc(C)n(C)n4)c3C[C@H]2CN1C(=O)c1ccccc1 | 0.364 | -0.408 (inactive) | -0.292 (inactive) | 1.2 (inactive) | 3.75 | 0.234 (inactive) | 0.555 | -0.678 | 0.769 | 0.209
O=C1O[C@H](c2ccccc2)[C@H](c2ccccc2)N2[C@H]1[C@@H](C(=O)O)[C@]1(C(=O)Nc3ccc(C#CCCO)cc31)[C@H]2c1ccc(O)cc1 | -0.685 | 0.396 (inactive) | -0.228 (inactive) | 0.385 (inactive) | 0.782 | 1.57 (inactive) | 0.541 | -0.228 | -0.557 | 0.186
